Laboratory results published in article PMC5700166.

Key:
Experiment in all cases: protein-binding microarray (PBM); PBM: ~300 nM protein, 6 mM HEPES pH 7.8, 80 mM KCl, 0.5 mM EDTA, 0.5 mM EGTA, 6% glycerol, 35 ng/ul poly-dIdC, 1% milk, 1 h, room temperature; Ap Aiptasia and Nv Nematostella (sea anemones) / Co Capsaspora / Aq Amphimedon (sponge) / Dm Drosophila / Hu human; RHD is the Rel homology domain; high values mean tight binding
Conditions in all cases: dsDNA, one strand shown
GST-Ap-NF-kB RHD = molecular target: T1, GST-Ap-NF-kB RHD (Exaiptasia pallida (Aiptasia), UniProt A0A913YAJ5 2-422)
T1 sequence: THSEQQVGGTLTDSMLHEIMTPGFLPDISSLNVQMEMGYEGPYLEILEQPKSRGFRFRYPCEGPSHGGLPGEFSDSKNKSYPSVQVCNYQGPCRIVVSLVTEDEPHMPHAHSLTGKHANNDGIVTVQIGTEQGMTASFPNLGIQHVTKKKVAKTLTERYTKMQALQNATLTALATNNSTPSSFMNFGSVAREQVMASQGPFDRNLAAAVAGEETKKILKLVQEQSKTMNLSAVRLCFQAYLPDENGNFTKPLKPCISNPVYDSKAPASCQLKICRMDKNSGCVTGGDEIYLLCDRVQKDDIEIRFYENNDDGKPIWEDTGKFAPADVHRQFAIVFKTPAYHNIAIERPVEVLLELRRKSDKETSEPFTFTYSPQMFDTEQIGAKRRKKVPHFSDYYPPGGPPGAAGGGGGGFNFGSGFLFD

[1] = molecular target: T2, GST-Nv-NF-kB (Cys allele) (Nematostella vectensis, UniProt E5G601 2-411)
T2 sequence: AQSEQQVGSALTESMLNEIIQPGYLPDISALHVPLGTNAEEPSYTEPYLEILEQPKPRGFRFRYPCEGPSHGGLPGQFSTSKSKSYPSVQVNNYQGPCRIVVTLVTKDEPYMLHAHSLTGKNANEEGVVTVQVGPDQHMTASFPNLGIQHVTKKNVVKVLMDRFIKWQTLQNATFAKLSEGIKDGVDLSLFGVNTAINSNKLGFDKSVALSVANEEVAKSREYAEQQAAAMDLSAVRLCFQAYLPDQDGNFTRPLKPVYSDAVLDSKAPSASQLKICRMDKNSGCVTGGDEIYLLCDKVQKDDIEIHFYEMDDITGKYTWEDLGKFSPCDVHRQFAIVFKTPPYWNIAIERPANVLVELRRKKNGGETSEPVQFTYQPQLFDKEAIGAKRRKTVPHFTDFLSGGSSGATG

GST-Dm-Relish = molecular target: T3, GST-Dm-Relish (Drosophila melanogaster, UniProt Q94527 99-473)
T3 sequence: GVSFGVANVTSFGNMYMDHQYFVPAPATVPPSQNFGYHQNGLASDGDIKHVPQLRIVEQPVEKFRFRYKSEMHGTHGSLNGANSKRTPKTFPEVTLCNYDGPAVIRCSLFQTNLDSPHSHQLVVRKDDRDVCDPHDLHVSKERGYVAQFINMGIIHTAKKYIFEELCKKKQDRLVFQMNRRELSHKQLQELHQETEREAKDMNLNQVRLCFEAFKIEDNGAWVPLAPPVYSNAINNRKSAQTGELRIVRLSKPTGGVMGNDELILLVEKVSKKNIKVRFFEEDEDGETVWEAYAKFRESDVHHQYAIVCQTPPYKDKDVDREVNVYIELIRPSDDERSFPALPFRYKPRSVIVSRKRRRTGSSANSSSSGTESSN

GST-Aq-NF-kB = molecular target: T4, GST-Aq-NF-kB (Amphimedon queenslandica, UniProt A9Y5G7 2-389)
T4 sequence: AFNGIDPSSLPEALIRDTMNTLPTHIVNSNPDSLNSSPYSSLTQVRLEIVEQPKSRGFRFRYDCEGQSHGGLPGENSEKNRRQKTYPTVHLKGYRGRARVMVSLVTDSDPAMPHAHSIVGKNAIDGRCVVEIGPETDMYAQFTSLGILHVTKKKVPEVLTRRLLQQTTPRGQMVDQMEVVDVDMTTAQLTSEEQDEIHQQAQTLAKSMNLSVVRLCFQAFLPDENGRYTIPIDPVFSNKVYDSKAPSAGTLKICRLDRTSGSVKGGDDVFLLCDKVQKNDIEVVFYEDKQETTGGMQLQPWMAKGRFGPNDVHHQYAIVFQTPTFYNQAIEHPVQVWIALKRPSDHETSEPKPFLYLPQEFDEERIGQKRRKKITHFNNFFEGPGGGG

Sequence | binding signal (GST-Ap-NF-kB RHD) [z-score] | binding signal [1] [z-score] | binding signal (GST-Dm-Relish) [z-score] | binding signal (GST-Aq-NF-kB) [z-score]
CCGATTAACATCAAAAATTTACCTGATGTTAATCGGGTCTTGATTCGCTTGACGCTGCTG | 1.32 | 3.04 | 4.45 | 2.7
CCGATTAACATCACGGAAAACCCTGATGTTAATCGGGTCTTGATTCGCTTGACGCTGCTG | 2.23 | 2.07 | 3.69 | 4.81
CCGATTAACATCAGGAAAACCCATGATGTTAATCGGGTCTTGATTCGCTTGACGCTGCTG | 2.63 | 2.25 | 4.78 | 4.02
CCGATTAACATCAGGAATCCCTATGATGTTAATCGGGTCTTGATTCGCTTGACGCTGCTG | 2.79 | 2.15 | 6.17 | 2.57
CCGATTAACATCAGGAAAAGCCCTGATGTTAATCGGGTCTTGATTCGCTTGACGCTGCTG | 2.12 | 1.89 | 4.12 | 4.95
CCGATTAACATCAAAAAAAGTCCTGATGTTAATCGGGTCTTGATTCGCTTGACGCTGCTG | 1.18 | 1.72 | 5.69 | 4.05
CCGATTAACATCAGGTATTTTTATGATGTTAATCGGGTCTTGATTCGCTTGACGCTGCTG | 1.27 | 2.01 | 3.8 | 2.77
CCGATTAACATCAGGAACATCCCTGATGTTAATCGGGTCTTGATTCGCTTGACGCTGCTG | 1.46 | 1.39 | 1.9 | 4.06
CCGATTAACATCAGGAATTACCATGATGTTAATCGGGTCTTGATTCGCTTGACGCTGCTG | 1.03 | 1.38 | 4.62 | 3
CCGATTAACATCAGGAAGGCCCCTGATGTTAATCGGGTCTTGATTCGCTTGACGCTGCTG | 2.9 | 2.69 | 4.9 | 5.3
CCGATTAACATCAGGGACTCACCTGATGTTAATCGGGTCTTGATTCGCTTGACGCTGCTG | 3.77 | 3.19 | 7.74 | 4.68
CCGATTAACATCAGAAATTTACCTGATGTTAATCGGGTCTTGATTCGCTTGACGCTGCTG | 1.1 | 2.05 | 2.77 | 2.09
CCGATTAACATCAGAAAATTACCTGATGTTAATCGGGTCTTGATTCGCTTGACGCTGCTG | 2.06 | 3.89 | 4.45 | 3.25
CCGATTAACATCACGGGTTTTTCTGATGTTAATCGGGTCTTGATTCGCTTGACGCTGCTG | 3.7 | 3.76 | 5.07 | 4.7
CCGATTAACATCAAGAAATTACCTGATGTTAATCGGGTCTTGATTCGCTTGACGCTGCTG | 1.26 | 2.74 | 3.19 | 2.27
CCGATTAACATCAGGAATGTCCCTGATGTTAATCGGGTCTTGATTCGCTTGACGCTGCTG | 3.06 | 5.35 | 3.4 | 6.41

Sequence | binding signal (GST-Ap-NF-kB RHD) [z-score] | binding signal [1] [z-score] | binding signal (GST-Dm-Relish) [z-score] | binding signal (GST-Aq-NF-kB) [z-score]
CCGATTAACATCAAAAAATACCATGATGTTAATCGGGTCTTGATTCGCTTGACGCTGCTG | 1.11 | 1.58 | 4.53 | 2.23
CCGATTAACATCAGGGCATTACCTGATGTTAATCGGGTCTTGATTCGCTTGACGCTGCTG | 1.29 | 1.87 | 3.33 | 4.51
CCGATTAACATCAGAGAAACCCCTGATGTTAATCGGGTCTTGATTCGCTTGACGCTGCTG | 5.16 | 4.86 | 5.69 | 5.18
CCGATTAACATCAGGGAGAGCCCTGATGTTAATCGGGTCTTGATTCGCTTGACGCTGCTG | 3.06 | 3.59 | 1.82 | 6.26
CCGATTAACATCAATGGGATTCCTGATGTTAATCGGGTCTTGATTCGCTTGACGCTGCTG | 1.54 | 1.13 | 7.4 | 1.65
CCGATTAACATCAAAAAAGACCCTGATGTTAATCGGGTCTTGATTCGCTTGACGCTGCTG | 2.93 | 5.44 | 6.91 | 6.04
CCGATTAACATCACGGGACTTCCTGATGTTAATCGGGTCTTGATTCGCTTGACGCTGCTG | 5.89 | 6.03 | 7.87 | 6.21
CCGATTAACATCAGGGAGCTACCTGATGTTAATCGGGTCTTGATTCGCTTGACGCTGCTG | 2.89 | 1.88 | 1.02 | 3.21
CCGATTAACATCACGGACTTCCCTGATGTTAATCGGGTCTTGATTCGCTTGACGCTGCTG | 2.56 | 2.62 | 7.44 | 5.45
CCGATTAACATCAGGGATATCCATGATGTTAATCGGGTCTTGATTCGCTTGACGCTGCTG | 1.84 | 1.09 | 2.52 | 2.44
CCGATTAACATCAGGGATTCCAATGATGTTAATCGGGTCTTGATTCGCTTGACGCTGCTG | 1.68 | 1 | 5.16 | 1.78
CCGATTAACATCATTAGGGTATTTGATGTTAATCGGGTCTTGATTCGCTTGACGCTGCTG | 2.55 | 3.98 | 1.47 | 3.54
CCGATTAACATCAGGCGAGTCCCTGATGTTAATCGGGTCTTGATTCGCTTGACGCTGCTG | 3.13 | 3.12 | 1.72 | 4.31
CCGATTAACATCAAAATTTCACCTGATGTTAATCGGGTCTTGATTCGCTTGACGCTGCTG | 1.14 | 2.14 | 2.34 | 1.7
CCGATTAACATCAAGGAAAACCCTGATGTTAATCGGGTCTTGATTCGCTTGACGCTGCTG | 2.67 | 2.33 | 4.56 | 4.66
CCGATTAACATCAAGGGCTTCCCTGATGTTAATCGGGTCTTGATTCGCTTGACGCTGCTG | 1.53 | 1.82 | 7.18 | 3.85
